Test results as given in the supplement of paper PMC8728848.
About 410 targets per protein were measured; listed, in parts, are those with the strongest signals and a random draw of the rest.

Experiments:
Test in all cases: glycan array binding signal (z-score within array); higher = stronger binding
Details in all cases: glycan notation: IUPAC condensed, linker removed
[1] = target: Fuc(a1-2)Gal(b1-3)GalNAc(b1-3)Gal
In short: (§1)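 Negative Z-scores can be read as non-binding. The Z-score is calculated within each array and then averaged across arrays of one protein sequence at different concentrations or buffers and across linkers. Arrays, 3228 in all, were curated from the Consortium for Functional Glycomics database and kept only where the protein sequence was available.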

[2] = target: Fuc(a1-2)Gal(b1-3)GalNAc(b1-4)[Neu5Ac(a2-3)]Gal(b1-4)Glc
In short: as §1

[3] = target: Fuc(a1-3)[Gal(b1-4)]GlcNAc6S
In short: as §1

[4] = target: Fuc(a1-3)[Gal3S(b1-4)]Glc6S
In short: as §1

[5] = target: Fuc(a1-3)[Gal3S(b1-4)]GlcNAc6S
In short: as §1

[6] = target: Gal(b1-3)GlcNAc(b1-3)Gal(b1-4)Glc
In short: as §1

[7] = target: Gal(b1-3)[Fuc(a1-4)]GlcNAc(b1-3)Gal(b1-3)[Fuc(a1-4)]GlcNAc
In short: as §1

[8] = target: Gal(b1-3)[GlcNAc(b1-6)]GalNAc
In short: as §1

[9] = target: Gal(b1-4)GlcNAc(b1-3)Gal(b1-4)GlcNAc
In short: as §1

[10] = target: Gal(b1-4)GlcNAc(b1-3)[Gal(b1-4)GlcNAc(b1-6)]GalNAc
In short: as §1

[11] = target: Gal3S(b1-3)[Fuc(a1-4)]GlcNAc
In short: as §1

Gal3S(b1-4)Glc = target: Gal3S(b1-4)Glc
In short: as §1

[12] = target: Gal3S(b1-4)[Fuc(a1-3)]Glc
In short: as §1

Gal3S6S(b1-4)GlcNAc = target: Gal3S6S(b1-4)GlcNAc
In short: as §1

Gal6S(b1-4)GlcNAc = target: Gal6S(b1-4)GlcNAc
In short: as §1

Glc(a1-4)Glc = target: Glc(a1-4)Glc
In short: as §1

GlcNAc(b1-3)Gal(b1-4)Glc = target: GlcNAc(b1-3)Gal(b1-4)Glc
In short: as §1

[13] = target: GlcNAc(b1-3)[GlcNAc(b1-6)]Gal(b1-4)GlcNAc
In short: as §1

[14] = target: GlcNAc(b1-4)Gal(b1-4)GlcNAc
In short: as §1

Kdn(a2-3)Gal(b1-3)GlcNAc = target: Kdn(a2-3)Gal(b1-3)GlcNAc
In short: as §1

[15] = target: Neu5Ac(a2-3)Gal(b1-3)GalNAc(b1-3)Gal(b1-4)GlcNAc
In short: as §1

[16] = target: Neu5Ac(a2-3)Gal(b1-3)GlcNAc
In short: as §1

[17] = target: Neu5Ac(a2-3)Gal(b1-3)[Neu5Ac(a2-3)Gal(b1-4)]GlcNAc
In short: as §1

[18] = target: Neu5Ac(a2-3)Gal(b1-4)GlcNAc(b1-2)Man(a1-3)[Neu5Ac(a2-3)Gal(b1-4)GlcNAc(b1-2)Man(a1-6)]Man(b1-4)GlcNAc(b1-4)GlcNAc
In short: as §1

Neu5Ac(a2-3)GalNAc = target: Neu5Ac(a2-3)GalNAc
In short: as §1

[19] = target: Neu5Ac(a2-3)[GalNAc(b1-4)]Gal(b1-4)Glc
In short: as §1

[20] = target: Neu5Ac(a2-3)[Neu5Ac(a2-6)]GalNAc
In short: as §1

[21] = target: Neu5Ac(a2-6)Gal(b1-4)GlcNAc(b1-2)Man(a1-6)[GlcNAc(b1-2)Man(a1-3)]Man(b1-4)GlcNAc(b1-4)GlcNAc
In short: as §1

[22] = target: Neu5Gc(a2-3)Gal(b1-3)[Fuc(a1-4)]GlcNAc
In short: as §1

B1: P-Selectin (Mus musculus), Q01102 (protein)
chain: MAGCPKGSWTPRLRSVILGGAQLIWFSALISELVNQKEVAAWTYNYSTKAYSWNNSRVFCRRHFTDLVAIQNKNEIAHLNDVIPFFNSYYWIGIRKINNKWTWVGTNKTLTEEAENWADNEPNNKKNNQDCVEIYIKSNSAPGKWNDEPCFKRKRALCYTASCQDMSCSNQGECIETIGSYTCSCYPGFYGPECEYVKECGKVNIPQHVLMNCSHPLGEFSFNSQCTFSCAEGYELDGPGELQCLASGIWTNNPPKCDAVQCQSLEAPPHGTMACMHPIAAFAYDSSCKFECQPGYRARGSNTLHCTGSGQWSEPLPTCEAIACEPPEIPIHGSMDCVPSTGTFGYNSSCTFLCAEGFVLKGNDAIQCADSGQWTAPAPFCEALQCPEFPVPSKAQVNCSDPFGTLTYQSVCSFSCDEGSLLVGASVIRCLATGHWNGAPPECQAVSCAPMLSPENGSMTCVQPLGNSTYKSTCQFMCDEGFYLSGPERLDCSPSGHWTGTPPTCEAIKCPGIFAPEQGNLDCSHVHGEFGVGSICHFSCNEDFELLGSENVECTVSGRWSAPPPTCKGITSLPAPAVRCPALTTPGQGTMSCQHHLGSFGPNTTCYFGCKTGFTLRGANSLRCRASGQWTAVTPMCRAVKCSELHMDTAVAMNCSNPWGNFSYGSTCTFQCPEGQSLNGSVRATCREDGHWSDAMPTCQAGTLTIQEALTYLGGAVASTTGLAVGGTLLALLRKRLRKKDDGKCPLNPHSHLGTYGVFTNAAYDPTP
Which “glycan array binding signal (z-score)” value [1] does the source give for B1 here?
Its value is -0.303.

And the “glycan array binding signal (z-score)” value [2]?
Its value is -0.426.

What about the “glycan array binding signal (z-score)” value [3] of the same binder?
The value was 2.1.

What about the “glycan array binding signal (z-score)” value [4] of the same binder?
Its value is 3.7.

And the “glycan array binding signal (z-score)” value [5]?
The value was 3.95.

What about the “glycan array binding signal (z-score)” value [6] of the same binder?
The value was -0.261.

And the “glycan array binding signal (z-score)” value [7]?
Its value is 0.199.

And the “glycan array binding signal (z-score)” value [8]?
The value was -0.4.

What about the “glycan array binding signal (z-score)” value [9] of the same binder?
The value was -0.29.

What about the “glycan array binding signal (z-score)” value [10] of the same binder?
The value was -0.495.

What about the “glycan array binding signal (z-score)” value [11] of the same binder?
The value was 3.6.

And the “glycan array binding signal (z-score)” value (Gal3S(b1-4)Glc)?
The value was -0.174.

And the “glycan array binding signal (z-score)” value [12]?
The value was 4.89.

And the “glycan array binding signal (z-score)” value (Gal3S6S(b1-4)GlcNAc)?
The value was 1.4.

What about the “glycan array binding signal (z-score)” value (Gal6S(b1-4)GlcNAc) of the same binder?
Its value is -0.055.

What about the “glycan array binding signal (z-score)” value (Glc(a1-4)Glc) of the same binder?
Its value is -0.562.

And the “glycan array binding signal (z-score)” value (GlcNAc(b1-3)Gal(b1-4)Glc)?
The value was -0.616.

What about the “glycan array binding signal (z-score)” value [13] of the same binder?
Its value is -0.63.

What about the “glycan array binding signal (z-score)” value [14] of the same binder?
The value was -0.478.

And the “glycan array binding signal (z-score)” value (Kdn(a2-3)Gal(b1-3)GlcNAc)?
Its value is -0.37.

And the “glycan array binding signal (z-score)” value [15]?
Its value is -0.354.

What about the “glycan array binding signal (z-score)” value [16] of the same binder?
Its value is -0.3.

And the “glycan array binding signal (z-score)” value [17]?
The value was -0.297.

What about the “glycan array binding signal (z-score)” value [18] of the same binder?
The value was -0.154.

And the “glycan array binding signal (z-score)” value (Neu5Ac(a2-3)GalNAc)?
Its value is -0.381.

What about the “glycan array binding signal (z-score)” value [19] of the same binder?
Its value is -0.331.

And the “glycan array binding signal (z-score)” value [20]?
Its value is 0.023.

What about the “glycan array binding signal (z-score)” value [21] of the same binder?
Its value is -0.311.

And the “glycan array binding signal (z-score)” value [22]?
The value was 3.75.
